Compounds with a hit are over-represented: about 6.5% of the library has one in this group of screens.
Lassa entry inh = qHTS for Inhibitors of binding or entry into cells for Lassa Virus | Lassa virus pseudotype entry inhibition, cell reporter | Potency, µM (series often up to 37.9 µM), without a hit: top-dose activity change, negative = inhibition, most hits filed as inhibitors | actives 1.2% (n = 300,000); calls by dose curve; tested in HEK293 cells; note: potency is the fitted concentration of half-maximal effect; nearly all actives have a fitted effect of over 50% in size
Vaccinia mCherry = qHTS for Stage-Specific Inhibitors of Vaccinia Orthopoxvirus: mCherry Reporter Primary qHTS | actives 0.63% (n = 310,000) | Potency, µM (titrated, usually from 36.5 µM), without a hit: at the highest dose activity change, negative = inhibition, most hits filed as inhibitors | Vaccinia virus mCherry reporter infection, fluorescence; calls by dose curve; tested in A549 cells; note: potency is the fitted concentration of half-maximal effect; nearly all actives have a fitted effect of over 35% in size
VACV Venus inh = qHTS for Stage-Specific Inhibitors of Vaccinia Orthopoxvirus: Venus Reporter Primary qHTS. actives 0.46% (n = 330,000). Vaccinia virus Venus reporter expression, fluorescence. AID 720580, 2013. Potency, µM (top dose mostly 36.5 µM), for the others: top-dose activity change, negative = inhibition, actives largely listed as inhibitors; calls by dose curve; tested in A549 cells; note: potency is the fitted concentration of half-maximal effect; nearly all actives have a fitted effect of over 30% in size
MARV entry inh = qHTS for inhibitors of binding or entry into cells for Marburg Virus | Marburg virus pseudotyped entry inhibition, cell reporter | Potency, µM (series often up to 37.8 µM), for the others: at the top dose activity change, negative = inhibition, most hits filed as inhibitors | actives 1.8% (n = 300,000); calls by dose curve; tested in HEK293 cells; note: potency is the fitted concentration of half-maximal effect
HCMV inh = qHTS Assay for inhibitors of the human cytomegalovirus (HCMV) | HFF cells, HCMV-luciferase reporter, 72 h; active compounds read low | activity change, negative = inhibition, % at 57.5 µM | actives 4.5% (n = 410,000) | AID 1259415, 2018; in the data active = activity change below about -60%; inconclusive = no clear call, values can overlap the other calls; inactive = above about -39%
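Two-dose cell screen: HFF monolayers treated with compounds and infected with luciferase-expressing HCMV at 1 PFU/cell, 72 h at 37C, then lysed for luciferase measurement.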
FMDV inh = High Throughput Screening for Foot and Mouth Disease Virus Antivirals | AID 1159524, 2015 | FMDV antiviral cell-based qHTS | Potency, µM (highest dose often 57.9 µM), for the others: at the highest dose activity change, negative = inhibition, most hits filed as inhibitors | actives 1.2% (n = 410,000); calls by dose curve; tested in HEK293T cells; note: read-out not given here; potency is the fitted concentration of half-maximal effect; nearly all actives have a fitted effect of over 45% in size
* hit, by the source's call; i = inactive; ? = inconclusive; nt = no result given; + = active, no number; [ ] = dose if it differs, or a comment. % is set by controls: 0 for no effect and ±100 for the full control effect.

SMILES	Lassa entry inh	Vaccinia mCherry	VACV Venus inh	MARV entry inh	HCMV inh	FMDV inh
Cc1ccc(C=C2C(Cl)=C(Cl)C(Cl)=C2Cl)cc1	13%	4%	10%	17%[46.1 µM]	nt	18µM*
COc1ccc(OCC(=O)Nc2ccccc2C(=O)OCc2cc(=O)n3nc(C)sc3n2)cc1	18%[46.1 µM]	-16%	-12%	nt	-22	20µM*
CC(=O)Oc1ccc2c(c1)CC[C@@H]1[C@@H]2CC[C@]2(C)[C@@H](O)CC[C@@H]12	nt	i	-9%	nt	nt	-7%
O=C(NCc1cccc(Cl)c1)C1CCCN(c2nn3cc(-c4ccc(F)cc4)nc3s2)C1 (stereo not given)	-6%[46.1 µM]	-23%	-26%	nt	+	11µM*
Cc1ccc(NC(=O)Cn2c(=O)n(Cc3ccc4c(c3)OCO4)c(=O)c3ccc(C(=O)NC4CCCCC4)cc32)cc1	0%[46.1 µM]	-7%	-7%	12%[46.1 µM]	19	-10%
O=C(CCl)N1N=C(c2ccco2)CC1c1ccco1 (stereo not given)	?	?	-27%	?	-72*	-24%
CCCCn1nc(NC(=O)c2cccs2)c2cc3ccccc3nc21	?	nt	nt	16µM*	7	-12%
CCOCCCNC(=O)c1ccc(Cn2c(=O)c3cccn3c3cccnc32)cc1	-13%[46.1 µM]	-28%	-14%	nt	-20	-5%
Cc1ccc(Cl)cc1-n1ncc2c(N3CCN(Cc4ccccc4)CC3)ncnc21	6%[46.1 µM]	?	-23%	nt	-35	3.2µM*
CCOC(=O)C1(CCOc2ccccc2)CCN(Cc2cccc(F)c2)CC1	nt	nt	nt	nt	-91*	?
Cc1ccc2nc(SCC(=O)NCC3Cc4cc(-c5ncccc5C)ccc4O3)[nH]c2c1 (stereo not given)	nt	-22%	-17%	nt	nt	-28%
COc1ccc(-n2nnnc2C(c2cc3ccccc3o2)N2CCC(n3c(=O)[nH]c4ccccc43)CC2)cc1 (stereo not given)	nt	?	?	nt	-100*	?
O=C(N/N=C/c1ccsc1)c1ccc2ccccc2n1	-18%[46.1 µM]	-4%	-14%	?	-67*	51%
COc1cc(OC)cc(C(=O)Nc2nc3ccccc3[nH]2)c1	?	nt	-21%	-14%	9	-37%
O=C(O)C1CCCN1C(=O)c1cccc(Cl)c1 (stereo not given)	nt	nt	nt	nt	22	nt
COc1ccc(C2/C(=C(/O)c3ccccc3)C(=O)C(=O)N2CCO)cc1 (stereo not given)	12%	-2%	9%	2%	-18	12%
COc1cc(CNc2ccc(N3CCCC3)cc2)ccc1OCc1ccccc1	-27%	-13%	2%	?	-2	-27%
Clc1ccc(Nc2nc(-c3ccncc3)cs2)cc1	15%	?	-20%	7.9µM*	7	12%
CC1CCc2c(sc3nc(C(C)(C)C)nc(N4CCN(C(=O)CCl)CC4)c23)C1 (stereo not given)	?	-8%	?	?	-103*	20µM*
CN1C(=O)C2C[C@@]3(Br)c4ccccc4N(OOSc4ccccc4)[C@H]3N2C(=O)[C@@H]1Cc1ccccc1 (stereo not given in full)	nt	-6%	-21%	nt	-71*	-4%
C=C1C(=O)OC2CC(C)C3C=CC(=O)C3(C)C(O)C12 (stereo not given)	1.3µM*	?	6.3µM*	0.63µM*	nt	8.9µM*
Cc1occc1C(=O)Nc1cccc(-c2nc(CNC(=O)c3ccc(N4CCCCC4)cc3)c(C)o2)c1	nt	-10%	-3%	nt	nt	20%
O=c1[nH]c(=O)n(C2CC(O)C(CO)O2)cc1F (stereo not given)	nt	?	?	nt	nt	8%
O=S(=O)(O)c1nc2ccccc2n1Cc1ccccc1	18%	-10%	-2%	?	-13	-11%
COCCN(Cc1ccco1)C(=O)C1CCCN(c2ncnc3c2nc2n3CCCCC2)C1 (stereo not given)	11µM*	-14%	-17%	?	-18	19%
SMILES	Lassa entry inh	Vaccinia mCherry	VACV Venus inh	MARV entry inh	HCMV inh	FMDV inh
COc1ccccc1C1C=C(c2ccc(C)cc2)Nc2nnnn21 (stereo not given)	-24%	?	?	2%	7	-3%
Cc1cccc(NC(=O)Nc2cccc(C#N)c2)n1	nt	i	-20%	nt	-25	42%
COc1cc(=O)n2c(c1C(=O)N(C)Cc1nonc1C)CCN(Cc1cc(F)ccc1F)CC2	nt	-4%	8%	nt	nt	-4%
Cc1cc(Nc2ccccc2Cl)n2nc(-c3ccco3)nc2n1	1%[46.1 µM]	-12%	-13%	nt	-72*	-23%
COc1ccc([C@H]2/C(=C(\O)c3ccc(OC(C)C)cc3)C(=O)C(=O)N2CCCN2CCOCC2)cc1	nt	nt	nt	-13%	nt	nt
OCC1(Cc2cccc(C(F)(F)F)c2)CCN(Cc2cc3ccccc3o2)CC1	1%	?	?	?	-32	-28%
CCC(=O)NC(c1ccc(OC)cc1)c1cc(Cl)c2cccnc2c1O (stereo not given)	2.8µM*	?	?	2.2µM*	34	-19%
Cc1ccc(S(=O)(=O)N2CCN(S(=O)(=O)c3ccc4c(c3)OCCCO4)CC2)cc1	nt	10%	-21%	nt	nt	nt
Cc1nn2c(=O)cc(COC(=O)c3cccc(NC(=O)COc4ccccc4C)c3)nc2s1	26%[46.1 µM]	-4%	-7%	nt	?	2.8µM*
O=[N+]([O-])c1cc2no[n+]([O-])c2cc1N1CCCCC1	-17%	i	-11%	2%	-63*	32µM*
Cc1cc(NC(=O)c2cccc(COc3ccc(Br)cc3)c2)no1	13µM*	i	-25%	7.3µM*	127	-25%
O=C(COc1ccc(S(=O)(=O)N2CCOCC2)cc1)N1CCCCCC1	-11%	12%	0%	27%[46.1 µM]	-85*	-13%
O=c1[nH]nc(Sc2ncnc3sccc23)n1CCc1ccccc1	?	nt	nt	?	-95*	?
COC(=O)c1c(OCc2cccnc2)cc(=O)n2c1CCN(C(=O)c1ccc(OC)c(F)c1)CC2	nt	i	-11%	nt	nt	-5%
Cc1ccc(F)cc1S(=O)(=O)NCc1nc(N2CCCC2)c2cccc(C)c2n1	nt	i	-15%	nt	nt	-13%
CCCCCCCCCCCCCCCCCCNc1ccn(C2OC(COP(=O)(O)OCC3OC(n4cc(F)c(=O)[nH]c4=O)CC3O)C(O)C2O)c(=O)n1 (stereo not given)	?	0.32µM*	?	?	-88*	-5%
COc1ccc(-c2noc([C@@H]3O[C@H](CO)[C@H](O)[C@H](O)[C@H]3O)n2)cc1OC	nt	22%	-2%	nt	26	-2%
COc1ccccc1CNC(=O)c1c(N)n(CCCN2CCOCC2)c2nc3ccccc3nc12	26%[14.3 µM]	13µM*	?	?	-30	-8%
O=C(Nc1n[nH]c2cc(-c3cc(F)ccc3F)ccc12)C1CC1	25µM*	nt	nt	nt	nt	nt
C=C1C(C2(C)C=CC(=O)C(C)(C)C2CC(=O)OC)CC[C@@]2(C)C(c3ccoc3)OC(=O)C3OC132 (stereo not given in full)	nt	-21%	-28%	nt	nt	5%
CCn1ccnc1CN(C)Cc1cn(-c2ccccc2)nc1-c1ccc(OC)cc1F	?	-15%	-6%	10µM*	?	-17%
Cc1ccccc1CCNC(=O)c1cc2cc(S(=O)(=O)N3CCCCC3)ccc2n1C	-13%[46.1 µM]	-29%	-25%	nt	-3	?
COc1ccccc1-c1cc2c(c(OC)c1)OCCN(CCC(C)c1ccc(C)o1)C2 (stereo not given)	nt	i	3%	nt	nt	-11%

Screening data (PubChem BioAssay)
